In PubChem BioAssay (NCI):
Compounds without any hit were thinned out: in the full panel of roughly 79,000, 15% have a hit. Unmarked numbers belong to inactive results. Cut-off read from the data, not from the text of the source: active = growth inhibition above about 70%; inactive = the rest.

Assay: NCI Yeast Anticancer Drug Screen. Data for the mlh1 rad18 strain (AID 175)
Conditions: S. cerevisiae mlh1 rad18 strain growth inhibition; at 50.0 µM; hits give high values
Procedure, shortened: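 Yeast w/ defined DNA-repair lesions; compound exposure; growth vs vehicle controls → % inhibition.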

SMILES	growth inhibition [%]
CCOC(=O)C(=CNc1cc(C(F)(F)F)ccc1N1CCOCC1)C(=O)OCC	-0.1
COCC(=O)c1ccc(C#N)cc1	2.2
CC(=O)Nc1ccc(O)c([N+](=O)[O-])c1	-11.4
CC1(C)C2CC3C(=CCCC3C(=O)O)C1C2 (stereo not given)	12.8
COc1cc(C(C#N)NNC(=O)c2ccccc2O)ccc1O (stereo not given)	38
O=C(On1nnc2ccccc2c1=O)c1ccccc1	12.8
c1ccc(-c2n[nH]c3c2CCCc2ccccc2-3)cc1	25.4
O=C1NC(=O)c2c(Br)c(Br)c(Br)c(Br)c21	-1.55
CCOC(=O)/C(F)=C/c1cccc([N+](=O)[O-])c1	19.8
Nc1cc(Cl)cc2[nH]c(=O)c3cc(Cl)ccc3c12	38
O=C1N=C2SCCCN2C1(c1ccccc1)c1ccccc1	6.9
COC(=O)Nc1nc2ccc(C3c4c(n[nH]c4C)CC(C)(O)C3C(C)=O)cc2[nH]1 (stereo not given)	10.6
O/N=C1\c2ccccc2-c2cccc(I)c21	5.5
O=C1C(c2ccccc2)=C(c2ccccc2)C(c2ccc(Sc3ccc(C4=C(c5ccccc5)C(=O)C(c5ccccc5)=C4c4ccccc4)cc3)cc2)=C1c1ccccc1	24.2
O=C(O)/C=C/C=C/c1ccc(Cl)cc1	-1.95
CSc1ccccc1C(C)(C)O	26.4
CCCNc1ccc2c(c1)C(=O)c1ccccc1-2	-1.8
C/C=C/C1OCC(C)(C)CO1	-1.5
NC(=O)N=P(c1ccccc1)(c1ccccc1)c1ccccc1	-12.9
COCCNC(c1ccccc1)C(O)c1ccccc1 (stereo not given)	-7.85

SMILES	growth inhibition [%]
CCOC(=O)N1C(=O)c2ccccc2C1=O	-9.25
COc1ccc(/C=C2\N=C(c3ccccc3)OC2=O)c(Br)c1OC(C)=O	14.3
CCCCCCCCCCCCCCC(CCCCCCCCCCCCCC)c1ccccc1	12.2
Clc1ccc2nc[nH]c2c1	18.2
[N-]=[N+]=CC(=O)C1OC1c1ccc(Br)cc1 (stereo not given)	33.1
O=C1NC2CCC(NC(=O)N1c1ccccc1)C1=C2C1	-32.1
C=CS(=O)(=O)c1ccc(NC(=O)Nc2ccc(Cl)cc2)cc1	5.85
O=c1c2ccccc2n2nnc3ccc(NCCNCCO)c1c32	-1.3
CCCCOC(=O)c1ccc(OC(=O)Nc2cccc(Cl)c2)cc1	30.1
CC(=O)OCC1OC(n2c(Br)nc3c(N)ncnc32)C(O)C1O (stereo not given)	-29.4
CC(=O)OC1/C=C(/C)CCC2OC2(C)CC2OC(=O)C3(CC3)C12 (stereo not given)	-7.2
NC(c1ccccc1)(c1ccccc1)c1ccccc1	11
Cc1cc(C(C)(C)C)nc(C(C)(C)C)c1	-4.85
COc1ccc(N2C(=O)C3c4[nH]c5cccc(C)c5c4C4CCC(C(C)(C)C)CC4C3C2=O)cc1 (stereo not given)	6
CCC(C)C(C(=O)OCCC[N+]1(C)CCCCC1)c1ccccc1 (stereo not given)	14
COC(=O)[C@H]1C=C[C@H](OC2OC(COC(C)=O)C(OC(C)=O)C(OC(C)=O)C2OC(C)=O)n2c(=O)n(-c3ccccc3)c(=O)n21 (stereo not given in full)	-48
Cc1ccc(N2C(=O)CS/C2=C(\C#N)c2nc3ccccc3[nH]2)cc1	-40.2
NC(=O)c1ccc[n+](CC(=O)Nc2ccccc2)c1	3.8
COc1ccc2c(-c3cc4ccccc4o3)cc(=O)oc2c1	-31.9
CN(C)CCCNC(=O)N/N=C\c1cccc2ccccc12	-6.45
